Only some compounds are listed: those with a hit (about 3.3% of all), similar ones and a draw of the others.
ROMK mod – human ROMK K+ channel modulation, primary screen; actives 2% (n = 130,000); P48048; Tet-inducible ROMK, thallium flux fluorescence; actives lie on both sides; B-score at 10 µM; AID 1918;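 active = signal ratio slope over the read window, or its plate-corrected B-score, at least 3 SD from the plate mean, either direction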;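 note: B-score of the F/F0 ratio slope over 7 to 12 s after thallium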
Target sequence (P48048 whole entry, looked up): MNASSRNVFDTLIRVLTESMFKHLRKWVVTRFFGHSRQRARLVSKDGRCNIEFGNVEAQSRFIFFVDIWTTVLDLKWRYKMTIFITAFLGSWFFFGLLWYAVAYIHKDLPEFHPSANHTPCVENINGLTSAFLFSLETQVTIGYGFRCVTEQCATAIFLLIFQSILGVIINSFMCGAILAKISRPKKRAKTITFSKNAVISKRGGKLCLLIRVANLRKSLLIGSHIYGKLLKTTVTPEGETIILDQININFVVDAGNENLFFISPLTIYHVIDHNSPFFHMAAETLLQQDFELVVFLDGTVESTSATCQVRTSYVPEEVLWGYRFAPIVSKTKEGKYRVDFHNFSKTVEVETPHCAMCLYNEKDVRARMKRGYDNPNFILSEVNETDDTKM
Arbovirus anti – blocks arbovirus infection. inhibition, % at 10 µM. actives 0.37% (n = 200,000). arbovirus infection cell-based antiviral screen; in the data active = inhibition above about 30%
WT yeast gro inh – growth inhibition of WT yeast, mitochondrial fusion screen. actives 2.1% (n = 190,000). inhibition, % at 10 µM. mitochondrial fusion phenotypic screen, WT strain; in the data active = inhibition above about 58%; tested in S. cerevisiae
PERK inhibitor – inhibitors of human PERK kinase. Q9NZJ5. CHO PERK-DD fusion, SEAP luminescence translation reporter. inhibition, % at 5.6 µM. actives 0.17% (n = 220,000);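 active = inhibition above the mean inhibition of all tested compounds plus 3 SD, set separately per screening campaign, cut at about 2.9% in these data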;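 note: PERK kinase domain activated by AP20187 dimerizer at 100 nM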
Large screens that a line does not name were inactive.

CCOC(=O)c1sc(NC(=O)Nc2ccc(Cl)cc2)cc1C	WT yeast gro inh 84.6 (no result: ROMK mod)
CCN(CC)CCNC(=O)Cn1c(-c2ccccn2)nc2ccccc21	WT yeast gro inh 61.3
CC(=NCCCn1ccnc1)c1c(O)n(Cc2ccccc2)c(=O)[nH]c1=O	none
CO/N=C(\Cn1ncc(NC2CCCCC2)c(Br)c1=O)c1ccc(Cl)cc1	WT yeast gro inh 71
O=C(O)Cc1cn(-c2ccccc2)nc1-c1ccccc1	none
COCCNC(=O)Cn1c(=O)n(CCCCCC(=O)Nc2ccccc2)c(=O)c2sccc21	none (no result: ROMK mod)
COc1ccc(-c2nc(-c3ccccn3)no2)cc1	WT yeast gro inh 64
COc1ccc(CC(=S)N2CCOCC2)cc1OC	none
COc1cccc(OCCN2CCN(c3ncnc4c3cnn4-c3ccccc3)CC2)c1	WT yeast gro inh 58.5
O=C(Nc1nc2ccc(F)cc2s1)C1CCCO1 (stereo not drawn)	none (no result: ROMK mod)
CC[C@@H]1C=C(C)C[C@H](C)C[C@H](OC)[C@H]2O[C@@](O)(C(=O)C(=O)N3CCCC[C@H]3C(=O)O[C@H](/C(C)=C/[C@@H]3CC[C@@H](O)[C@H](OC)C3)[C@H](C)[C@@H](O)CC1=O)[C@H](C)C[C@@H]2OC	ROMK mod -3.6, PERK inhibitor 95
CCOC(=O)Cn1c(-c2ccccn2)nc2ccccc21	none (no result: ROMK mod)
CCOC(=O)C1=C(C)N=C2SCCC(=O)N2C1c1sccc1C (stereo not drawn)	WT yeast gro inh 65
Cc1ccc(Nc2nc(-c3ccc(O)c(O)c3)cs2)nc1	none (no result: ROMK mod)
O=C(Nc1ccc(Cl)c([N+](=O)[O-])c1)ONC1=NCCCCC1	none
O=S(=O)(Nc1nc2ccccc2nc1NCc1ccco1)c1ccc(Cl)cc1	WT yeast gro inh 58 (no result: ROMK mod)
O=C(Nc1ccc(Cl)c(Cl)c1)c1cccc(S(=O)(=O)NCc2cccnc2)c1	WT yeast gro inh 76 (no result: ROMK mod)
O=C(CCC1CCCN(C(=O)CCCc2ccccc2)C1)N1CCN(c2ccccn2)CC1 (stereo not drawn)	none (no result: ROMK mod, Arbovirus anti, WT yeast gro inh)
O=C1Nc2ccc(Cl)cc2C12Nc1ccccc1-c1nnc(SCc3ccccc3F)nc1O2 (stereo not drawn)	WT yeast gro inh 69
COc1cc(/C=N/NC(=O)c2cccnc2)ccc1OC(=O)c1ccc([N+](=O)[O-])cc1	none
Cc1ccc(/C=C2\CC(C)CC3=C2NC(=S)NC3c2ccc(C)cc2)cc1 (stereo not drawn)	none (no result: ROMK mod, Arbovirus anti, WT yeast gro inh)
O=C(/C(=C/O)N=Nc1cccc(C(F)(F)F)c1)c1ccccc1	WT yeast gro inh 95
CCCCOCCCNC(=O)N[C@H](C(=O)OC)C(C)CC (stereo partly drawn)	none (no result: Arbovirus anti, WT yeast gro inh)
COc1ccc(C(=O)c2c(C(F)(F)F)oc3c2C(=O)c2ccccc2C3=O)cc1	WT yeast gro inh 92 (no result: ROMK mod)
COc1cccc(-c2cc3nc4c(c(N5CCC6(CC5)OCCO6)n3n2)CCC4)c1	WT yeast gro inh 65
CCC(C(=O)Nc1cccc(C(=O)O)c1C)c1ccccc1 (stereo not drawn)	PERK inhibitor 3.5
COc1ccc(-c2csc(Nc3ccc(C)cn3)n2)cc1OC	Arbovirus anti 53
Cc1cc(C)nc(NC(=O)/C=C/c2ccccc2Cl)c1	WT yeast gro inh 63.8 (no result: ROMK mod)
Cc1ccc(NC(=O)c2cncc(Br)c2)c(O)c1	Arbovirus anti 39
S=C(NCc1ccco1)N1CCN(C(c2ccccc2)c2ccccc2)CC1	WT yeast gro inh 64 (no result: ROMK mod)
COc1cccc(NC(=O)N2CCCC2C(=O)NCc2ccccc2F)c1 (stereo not drawn)	none
CC(C)C(=O)Nc1nnc(SCC(=O)N2c3ccccc3CC2C)s1 (stereo not drawn)	Arbovirus anti 39 (no result: ROMK mod)
COC(=O)c1cccc(NC(=O)CC2C(=O)NCCN2C(=O)c2ccc(F)cc2F)c1 (stereo not drawn)	none (no result: ROMK mod, Arbovirus anti, WT yeast gro inh)
Cc1nc2cc(NS(=O)(=O)c3c(C)c(C)cc(C)c3C)ccc2s1	WT yeast gro inh 69 (no result: ROMK mod)
COC(=O)NCC(C)OC(=O)Nc1cccc(Cl)c1 (stereo not drawn)	none (no result: ROMK mod)
CCOc1ccc(CN2CCN(Cc3[nH]c4ccccc4c3C)CC2CCO)cc1 (stereo not drawn)	none
O=S1(=O)C=C(Sc2nnc(-c3ccccc3)o2)c2ccccc21	none (no result: ROMK mod)
COc1ccc(-c2nnc(SCc3nnc(-c4ccc(Cl)cc4)o3)n2-c2ccccc2)cc1	WT yeast gro inh 63.6 (no result: ROMK mod)
Cc1cccc(C(=O)c2cnc3ccccc3c2-c2ccccc2)c1	WT yeast gro inh 62
Cc1c(Cl)cccc1NC(=S)NCC1COc2ccccc2O1 (stereo not drawn)	WT yeast gro inh 59
CCCCN(CCCC)CCNC(=O)Cc1nc2c(c(=O)[nH]c(=O)n2C)n1C	WT yeast gro inh 67
O=S(=O)(Nc1ccc(O)c(Sc2nc3ccccc3s2)c1)c1cccc2ccccc12	WT yeast gro inh 69 (no result: ROMK mod)
N#Cc1c(N)nc(SCC(=O)NC2CCCCC2)c(C#N)c1-c1ccc(Cl)cc1	none (no result: ROMK mod)
CCc1[nH]nc2c1C(c1ccc(C)o1)C(C#N)=C(N)O2 (stereo not drawn)	none
COc1cc(CNn2cn[nH]c2=S)cc(Cl)c1OCc1ccccc1	none (no result: ROMK mod)
CCC(C(=O)Nc1ccc(OC)c(Cl)c1)c1ccccc1 (stereo not drawn)	WT yeast gro inh 59.0
COc1cccc(Nc2nc(-c3sc(NC(=O)c4ccccc4)nc3C)cs2)c1	WT yeast gro inh 66
CCCC(C)c1nnc(NC(=O)C(=O)OCC)s1 (stereo not drawn)	PERK inhibitor 3.0
O=c1[nH]n2c(=O)c3c([nH]c2c1N=Nc1cccc(Cl)c1)CCC3	Arbovirus anti 34
Cc1ncc(N=Nc2ccc(F)cc2)c(-c2ccc(Cl)cc2)n1	none (no result: ROMK mod)
COc1ccc(N=Nc2nc(-c3ccccc3)c(-c3ccccc3)[nH]2)cc1	none (no result: ROMK mod)
CC1=CC(C)=Nc2ccc(C)cc2N1	none
O=C(CN1CCC(n2cnc3cc(F)ccc32)CC1)Nc1ccccc1Br	none
CCC(=O)NNC(=O)CCC(=O)Nc1cccc(Cl)c1C	PERK inhibitor 3.0
CCOc1ccccc1N1CCN(C(=O)Nc2ccc(Cl)c(Cl)c2)CC1	WT yeast gro inh 68 (no result: ROMK mod)
CCN(CC)S(=O)(=O)c1ccc(NC(=O)C(OC)c2ccccc2)cc1 (stereo not drawn)	none
Cc1cccc(C(=O)/C=C2/c3ccccc3CC(C)(C)N2C)c1	none (no result: ROMK mod)
Cc1ncoc1C(=O)N1CCCC(C(=O)c2ccc(-c3ccccc3)cc2)C1 (stereo not drawn)	WT yeast gro inh 68
CCC(C)(C)c1ccc(Oc2ccc(N)cc2)cc1	WT yeast gro inh 89
C(=N\n1cnnc1)/c1cccc(OCCOc2ccccc2)c1	none (no result: ROMK mod)
COCCNC(=O)c1ccccc1NC(=O)CSc1ccc(C)cc1	none
C=CCOc1c(Br)cc(/C=N/Nc2ccc(C(=O)O)cc2)cc1OCC	Arbovirus anti 31, WT yeast gro inh 63
COc1ccc(C(=O)COC(=O)CCN=C2NS(=O)(=O)c3ccccc32)cc1OC	none
Cc1cc(C)nc(NC(=O)c2ccc(COc3ccccc3Cl)cc2)c1	WT yeast gro inh 65.2
O=C(/C=C/c1ccc(F)cc1)N1CCN(c2ccccn2)CC1	none (no result: ROMK mod)
COc1ccc(/C=C/C(=O)N2CCN(c3ccccn3)CC2)c2ccccc12	WT yeast gro inh 62
COc1ccc(C(C)=O)cc1CSc1nc2ccccc2c(=O)n1-c1ccccc1C	WT yeast gro inh 61
COc1ccc(C(=S)Nc2ccc(N(C)C)cc2)cc1	none
Cc1ccc(NC(=O)c2ccccc2NS(=O)(=O)c2ccc(Cl)s2)cc1S(=O)(=O)N1CCOCC1	ROMK mod -3.1
COc1ccc(-n2c(-c3ccc(Br)cc3)nc(=S)c3c2CCCC3)cc1	WT yeast gro inh 63 (no result: ROMK mod)
CCOCCCNCc1ccc(OCc2ccccc2C)c(OC)c1	none (no result: ROMK mod)
COc1cc(/C=N/NC(=O)C2CCN(CC(O)COCc3ccccc3)CC2)cc(OC)c1OC (stereo not drawn)	none
CCOC(CNC(=O)Cn1nc(C)c2ccccc21)OCC	none
Cc1cc([N+](=O)[O-])cc2c1NC(=O)C2(O)N1CCCCCC1 (stereo not drawn)	none
CCOc1nc(NCCN2CCOCC2)nc(Nc2ccc([N+](=O)[O-])cc2)n1	none

Screening results from PubChem BioAssay.
